# Where “and” joins values, the source holds several entries; their conditions need not be identical. Identical values can stand only once.
# Columns and labels:
# [1] = target: T1, Muscle, skeletal receptor tyrosine-protein kinase (Homo sapiens) (UniProt O15146); details: at 1 µM;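 further: reported value is the mean percent inhibition of MuSK kinase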
# T1 sequence (whole entry): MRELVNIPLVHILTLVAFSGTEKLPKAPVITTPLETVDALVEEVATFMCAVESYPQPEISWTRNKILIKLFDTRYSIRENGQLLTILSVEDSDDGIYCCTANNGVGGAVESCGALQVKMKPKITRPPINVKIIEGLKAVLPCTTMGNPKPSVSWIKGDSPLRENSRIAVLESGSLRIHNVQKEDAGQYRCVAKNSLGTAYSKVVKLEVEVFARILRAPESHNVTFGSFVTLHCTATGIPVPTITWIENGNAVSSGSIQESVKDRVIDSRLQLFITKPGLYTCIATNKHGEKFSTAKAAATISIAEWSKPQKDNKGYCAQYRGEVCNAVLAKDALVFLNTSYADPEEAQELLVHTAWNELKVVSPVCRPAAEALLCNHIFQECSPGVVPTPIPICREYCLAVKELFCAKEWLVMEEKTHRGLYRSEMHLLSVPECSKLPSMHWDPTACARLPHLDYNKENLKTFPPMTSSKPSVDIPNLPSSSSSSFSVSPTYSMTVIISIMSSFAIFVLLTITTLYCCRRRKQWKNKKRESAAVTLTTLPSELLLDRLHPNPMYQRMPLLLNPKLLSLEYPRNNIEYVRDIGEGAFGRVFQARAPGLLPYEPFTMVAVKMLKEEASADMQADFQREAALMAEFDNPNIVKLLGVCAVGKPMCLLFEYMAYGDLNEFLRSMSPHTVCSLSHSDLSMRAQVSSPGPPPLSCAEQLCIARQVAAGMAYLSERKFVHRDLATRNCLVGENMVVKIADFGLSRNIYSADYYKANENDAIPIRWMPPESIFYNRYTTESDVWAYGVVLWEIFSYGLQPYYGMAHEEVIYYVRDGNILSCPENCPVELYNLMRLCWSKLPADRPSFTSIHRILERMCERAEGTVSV
# [2] = target: Platelet-derived growth factor receptor alpha (Homo sapiens) (UniProt P16234); details: at 0.1 µM
# [3] = target: Platelet-derived growth factor receptor alpha (Homo sapiens) (UniProt P16234); details: at 1 µM
# [4] = test system: Platelet-derived growth factor receptor alpha (Homo sapiens), P16234 [D842V]; details: at 0.1 µM
# [5] = test system: Platelet-derived growth factor receptor alpha (Homo sapiens), P16234 [D842V]; details: at 1 µM
# [6] = test system: Platelet-derived growth factor receptor alpha (Homo sapiens), P16234 [T674I]; details: at 0.1 µM
# [7] = test system: Platelet-derived growth factor receptor alpha (Homo sapiens), P16234 [T674I]; details: at 1 µM
# [8] = test system: Platelet-derived growth factor receptor alpha (Homo sapiens), P16234 [V561D]; details: at 0.1 µM
# [9] = test system: Platelet-derived growth factor receptor alpha (Homo sapiens), P16234 [V561D]; details: at 1 µM
# [10] = target: Platelet-derived growth factor receptor beta (Homo sapiens) (UniProt P09619); details: at 0.1 µM;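 further: reported value is the mean percent inhibition of the kinase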
# Platelet-derived growth factor receptor beta (Homo sapiens), sequence (P09619 whole entry): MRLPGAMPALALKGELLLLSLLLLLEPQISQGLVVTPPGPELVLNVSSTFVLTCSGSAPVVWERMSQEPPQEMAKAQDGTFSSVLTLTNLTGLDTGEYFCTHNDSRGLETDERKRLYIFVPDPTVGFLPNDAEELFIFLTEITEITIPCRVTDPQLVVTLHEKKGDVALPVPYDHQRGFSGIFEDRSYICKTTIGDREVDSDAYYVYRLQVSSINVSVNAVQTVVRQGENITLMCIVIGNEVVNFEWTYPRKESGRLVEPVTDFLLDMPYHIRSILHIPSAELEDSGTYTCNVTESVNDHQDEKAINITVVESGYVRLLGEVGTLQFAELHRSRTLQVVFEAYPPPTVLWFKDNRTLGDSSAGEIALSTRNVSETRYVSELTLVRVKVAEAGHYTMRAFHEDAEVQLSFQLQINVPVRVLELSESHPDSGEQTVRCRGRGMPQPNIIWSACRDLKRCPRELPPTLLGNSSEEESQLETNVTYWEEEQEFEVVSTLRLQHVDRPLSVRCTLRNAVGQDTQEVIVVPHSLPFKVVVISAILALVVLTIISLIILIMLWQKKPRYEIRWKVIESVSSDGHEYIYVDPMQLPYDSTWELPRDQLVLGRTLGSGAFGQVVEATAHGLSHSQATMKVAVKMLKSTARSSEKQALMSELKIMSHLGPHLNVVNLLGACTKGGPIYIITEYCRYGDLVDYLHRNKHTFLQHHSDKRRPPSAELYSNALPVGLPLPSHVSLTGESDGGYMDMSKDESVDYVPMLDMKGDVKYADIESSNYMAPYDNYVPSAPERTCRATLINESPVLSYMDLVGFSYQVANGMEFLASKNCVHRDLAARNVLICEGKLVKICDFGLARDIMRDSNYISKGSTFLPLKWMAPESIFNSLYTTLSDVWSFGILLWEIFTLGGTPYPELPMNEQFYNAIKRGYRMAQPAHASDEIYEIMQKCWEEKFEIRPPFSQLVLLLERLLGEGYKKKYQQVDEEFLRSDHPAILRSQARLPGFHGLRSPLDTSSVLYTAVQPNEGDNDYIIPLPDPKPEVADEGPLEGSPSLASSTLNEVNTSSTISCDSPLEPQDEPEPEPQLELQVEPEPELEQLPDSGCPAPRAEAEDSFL
# Platelet-derived growth factor receptor alpha (Homo sapiens), P16234 [T674I], sequence (P16234 whole entry T674I): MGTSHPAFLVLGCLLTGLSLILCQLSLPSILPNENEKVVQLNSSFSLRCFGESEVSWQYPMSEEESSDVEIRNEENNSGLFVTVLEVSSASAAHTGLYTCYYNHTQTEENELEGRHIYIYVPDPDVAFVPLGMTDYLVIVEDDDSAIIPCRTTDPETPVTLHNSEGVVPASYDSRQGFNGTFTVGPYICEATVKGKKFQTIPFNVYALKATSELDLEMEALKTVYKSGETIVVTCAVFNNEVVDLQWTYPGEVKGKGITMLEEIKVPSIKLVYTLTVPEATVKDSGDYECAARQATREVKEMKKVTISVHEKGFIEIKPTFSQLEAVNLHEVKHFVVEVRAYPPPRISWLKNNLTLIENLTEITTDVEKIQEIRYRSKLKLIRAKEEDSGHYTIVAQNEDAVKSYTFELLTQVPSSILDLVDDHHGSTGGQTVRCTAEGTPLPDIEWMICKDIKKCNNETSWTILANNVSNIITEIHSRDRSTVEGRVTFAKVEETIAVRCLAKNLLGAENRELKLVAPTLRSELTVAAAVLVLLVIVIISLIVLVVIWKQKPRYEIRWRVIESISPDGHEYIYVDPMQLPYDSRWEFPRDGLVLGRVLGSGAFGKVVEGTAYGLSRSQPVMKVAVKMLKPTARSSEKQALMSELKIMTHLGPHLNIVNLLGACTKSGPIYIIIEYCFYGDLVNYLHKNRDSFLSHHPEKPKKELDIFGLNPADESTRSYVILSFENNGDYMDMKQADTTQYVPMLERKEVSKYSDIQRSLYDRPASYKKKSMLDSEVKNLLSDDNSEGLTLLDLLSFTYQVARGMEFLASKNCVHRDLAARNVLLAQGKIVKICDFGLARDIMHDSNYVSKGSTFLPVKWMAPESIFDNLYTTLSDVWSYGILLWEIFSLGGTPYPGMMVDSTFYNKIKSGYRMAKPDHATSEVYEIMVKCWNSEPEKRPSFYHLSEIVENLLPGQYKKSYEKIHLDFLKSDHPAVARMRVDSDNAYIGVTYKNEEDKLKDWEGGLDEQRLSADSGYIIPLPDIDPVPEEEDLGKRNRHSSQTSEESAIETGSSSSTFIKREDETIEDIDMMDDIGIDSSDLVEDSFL
# Platelet-derived growth factor receptor alpha (Homo sapiens), P16234 [D842V], sequence (P16234 whole entry D842V): as the sequence (P16234 whole entry T674I) above, with I674T, D842V counted along it
# Platelet-derived growth factor receptor alpha (Homo sapiens), P16234 [V561D], sequence (P16234 whole entry V561D): as the sequence (P16234 whole entry T674I) above, with V561D, I674T counted along it
# Platelet-derived growth factor receptor alpha (Homo sapiens), sequence (P16234 whole entry): as the sequence (P16234 whole entry T674I) above, with I674T counted along it
SMILES,inhibition [1],inhibition [2],inhibition [3],inhibition [4],inhibition [5],inhibition [6],inhibition [7],inhibition [8],inhibition [9],inhibition [10]
CC(C)c1ccc(-c2cc(-c3c[nH]nc3-c3ccccn3)ccn2)cc1,6.85%,10%,19.8%,5.82%,34.2%,4.22%,3.25%,5.56%,20.6%,3.19%
COc1ccc2ncn(-c3cc(O[C@H](C)c4ccccc4C(F)(F)F)c(C(N)=O)s3)c2c1,22.4%,8.31%,35.4%,4.46%,24.9%,0.36%,9.23%,5.47%,26.1%,6.65%
CNC(=O)c1ncccc1Nc1nc(Nc2cc3c(cc2OC)CCCN3C(=O)CN(C)C)nc2[nH]ccc12,16.7%,10.7%,20.6%,3.17%,7.19%,5.75%,6.87%,3.32%,9.94%,7.26%
Fc1cccc(COc2ccc(Nc3ncncc3C#Cc3ccccc3)cc2Cl)c1,3.28%,13%,12.4%,5.22%,4.74%,8.12%,9.74%,8.16%,5.45%,6.95%
FC(F)(F)CNc1nccc(-c2cnn3ncccc23)n1,-2.34%,0.78%,10.1%,–,4.9%,1.52%,4.54%,0.59%,2.85%,2.11%
O=C(O[C@H]1CN[C@H](C#Cc2cc3ncnc(Nc4ccc(OCc5cccc(F)c5)c(Cl)c4)c3s2)C1)N1CCOCC1,2.35%,7.9%,14.3%,2.95%,4.82%,8.66%,9.57%,8.32%,3.92%,1.59%
CS(=O)(=O)CCNCc1ccc(-c2ccc3ncnc(Nc4ccc(OCc5cccc(C(F)(F)F)c5)cc4)c3c2)o1,9.15%,9.67%,15.9%,0.59%,1.85%,5.53%,12.3%,4.16%,14.6%,7.32%
Nc1nccc(-c2c(-c3ccc(F)cc3)ncn2C2CCNCC2)n1,4.78% and 1.25%,1.26% and 2.55%,32.6% and 7.91%,3.48% and 2.03%,9.35% and 6.11%,-2.56% and 3.91%,1.13% and 1.39%,4.62% and 3.92%,19.5% and 6.51%,3.91% and 1.3%
COc1cc2c(cc1Nc1nc(Nc3cccc(F)c3C(N)=O)c3cc[nH]c3n1)N(C(=O)CN1CCN(C(C)C)CC1)CC2,8.69%,-1.51%,15.2%,-0.49%,1.55%,2.01%,2.59%,-0.47%,11.6%,1.46%
CS(=O)(=O)Nc1ccc(-c2cc(-c3ccccc3)cc(C(N)=O)c2N)cc1,5.45%,5.04%,12.1%,-0.88%,1.32%,3.63%,9.21%,3.05%,5.7%,4%
CC1=C(C(=O)Nc2ccc3[nH]ncc3c2)C(c2ccc(F)cc2)N=C(c2ccc(C(F)(F)F)nc2)N1 (stereo not drawn),5.28%,6.34%,8.66%,2.97%,3.35%,3.34%,4.17%,3.03%,3.17%,1.04%
Fc1ccc(Nc2nccc(-c3c(-c4ccc(C(F)(F)F)cc4)nn4ncccc34)n2)cc1F,2.81%,8.86%,7.72%,–,4.26%,4.35%,6.66%,3.46%,2.39%,2.15%
COc1c(C(N)=O)cc(-c2ccc(Cl)cc2)cc1-c1ccc(S(N)(=O)=O)cc1,7.45%,3.49%,9.97%,2.3%,2.99%,2.39%,4.51%,3.68%,5.56%,2.5%
Cn1c(-c2nonc2N)nc2cnccc21,5.28%,2.63%,7.48%,2.81%,4.99%,4.72%,6.95%,1.45%,3.93%,1.55%
Cc1cc(O)cc(C)c1/C=C/c1cncc(C(N)=O)c1,3.91%,13%,39.4%,3.88%,16.3%,4.15%,4.33%,21%,55.5%,9.04%

# From ChEMBL document CHEMBL1961873, “Compounds: GSK PKIS; Assays: Nanosyn kinase panel” (2012)
